A collection of fitness landscapes (doi:10.1016/j.celrep.2020.107928)
Over roughly 81,000 sequences, “one-hybrid fitness for binding parS DNA” has its median near -0.17; the highest 2% begin near 0.51. Many of the other results were omitted from the sample, so the highest values are more common in it than they were.

B1: Caulobacter ParB omega fusion; a variant is named by its letters at X, in order, B8GW30 (parent)
chain: MESVVVGEPGMSEGRRGLGRGLSALLGEVDAAPAQAPGEQLGGSREAPIEILQRNPDQPRRTFREEDLEDLSNSIREKGVLQPILVRPSPDTAGEYQIVAGERAWRAAQRAGLKTVPIMVRELDDLAVLEIGIIENVQRADLNVLEEALSYKVLMEKFERTQENIAQTIGKSXSHVANXMRLLXLPDEVQSYLVSGELTAXHARAIAAAADPVALAKQIIEGGLSVRETEALARKAPNLSAGKSKGGRPPRVKDTDTQALESDLSSVLGLDVSIDHRGSTGTLTITYATLEQLDDLCNRLTRGI

Variants of: B1
Experiment: one-hybrid fitness for binding parS DNA (scaled: cognate 1, non-cognate 0); higher = stronger binding
Settings: with parS DNA site
In short: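 Fitness is the rescaled log change in variant-to-wild-type read ratio, measured by Illumina sequencing of plasmids before and after bacterial one-hybrid selection. The scale puts cognate at 1 and non-cognate at 0. Selection of Caulobacter ParB libraries, four specificity codons randomised, took place in E. coli USO with a HIS3 reporter, site 19 bp from the promoter, over 48 hours at 37°C on M9-minus-histidine with 0.1 mM IPTG and 5 mM 3-AT.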

one-hybrid fitness for binding parS DNA, 0.83:
RIWT

one-hybrid fitness for binding parS DNA, 0.4:
RLEN

one-hybrid fitness for binding parS DNA, 0.931:
RITT

one-hybrid fitness for binding parS DNA, 0.91:
RFAC

one-hybrid fitness for binding parS DNA, 0.98:
RAAC

one-hybrid fitness for binding parS DNA, 0.441:
RQGN

one-hybrid fitness for binding parS DNA, 0.754:
RKTT
RNAC

one-hybrid fitness for binding parS DNA, 0.202:
RTEF

one-hybrid fitness for binding parS DNA, 0.372:
RFAN

one-hybrid fitness for binding parS DNA, 0.253:
RTTF

one-hybrid fitness for binding parS DNA, 0.892:
RSFC

one-hybrid fitness for binding parS DNA, 0.772:
RIKT

one-hybrid fitness for binding parS DNA, 0.788:
RIVT

one-hybrid fitness for binding parS DNA, 0.853:
RICT

one-hybrid fitness for binding parS DNA, 0.988:
RQAS
RQHS

one-hybrid fitness for binding parS DNA, 0.939:
RSLC

one-hybrid fitness for binding parS DNA, 0.802:
RSEG

one-hybrid fitness for binding parS DNA, 0.497:
RMTY

one-hybrid fitness for binding parS DNA, 0.273:
RIIM

one-hybrid fitness for binding parS DNA, 0.565:
RRTT

one-hybrid fitness for binding parS DNA, 0.303:
RIKF

one-hybrid fitness for binding parS DNA, 1:
RQAG
RQYS
RMFG

one-hybrid fitness for binding parS DNA, 0.942:
RIVC

one-hybrid fitness for binding parS DNA, 0.852:
RAEG

one-hybrid fitness for binding parS DNA, 0.957:
RQFS

one-hybrid fitness for binding parS DNA, 0.645:
RRHS

one-hybrid fitness for binding parS DNA, 0.249:
RAFF

one-hybrid fitness for binding parS DNA, 0.731:
RFEG

one-hybrid fitness for binding parS DNA, 0.86:
RMEG

one-hybrid fitness for binding parS DNA, 0.674:
RFFC

one-hybrid fitness for binding parS DNA, 1.02:
RCLC
RQLS

one-hybrid fitness for binding parS DNA, 0.959:
RQWS

one-hybrid fitness for binding parS DNA, 0.207:
RMAD

one-hybrid fitness for binding parS DNA, 0.474:
RGEG

one-hybrid fitness for binding parS DNA, 0.444:
RQAY

one-hybrid fitness for binding parS DNA, 0.449:
RIQN

one-hybrid fitness for binding parS DNA, 0.901:
RIIC

one-hybrid fitness for binding parS DNA, 0.398:
RRTY

one-hybrid fitness for binding parS DNA, 0.915:
RATT
RCEG
RREG

one-hybrid fitness for binding parS DNA, 0.979:
RQSS

one-hybrid fitness for binding parS DNA, 0.254:
RITF

one-hybrid fitness for binding parS DNA, 0.924:
RIGT

one-hybrid fitness for binding parS DNA, 0.59:
RRKT

one-hybrid fitness for binding parS DNA, 0.432:
RCPA

one-hybrid fitness for binding parS DNA, 1.01:
RMAG

one-hybrid fitness for binding parS DNA, 0.976:
RQCS

one-hybrid fitness for binding parS DNA, 0.868:
RHTT
RKVC

one-hybrid fitness for binding parS DNA, 0.353:
RKTY

one-hybrid fitness for binding parS DNA, 0.898:
RHEG

one-hybrid fitness for binding parS DNA, 0.893:
RTEG

one-hybrid fitness for binding parS DNA, 0.917:
RTTT
RQFG

one-hybrid fitness for binding parS DNA, 0.978:
RQGS

one-hybrid fitness for binding parS DNA, 0.987:
RQQS

one-hybrid fitness for binding parS DNA, 0.325:
RIKM

one-hybrid fitness for binding parS DNA, 0.208:
RICK

one-hybrid fitness for binding parS DNA, 0.204:
RIGQ

one-hybrid fitness for binding parS DNA, 0.689:
RRHN

one-hybrid fitness for binding parS DNA, 0.886:
RIQT

one-hybrid fitness for binding parS DNA, 0.407:
RIVN

one-hybrid fitness for binding parS DNA, 0.918:
RQRS

one-hybrid fitness for binding parS DNA, 0.48:
RLTY

one-hybrid fitness for binding parS DNA, 0.607:
RRVT

one-hybrid fitness for binding parS DNA, 0.269:
RFFY

one-hybrid fitness for binding parS DNA, 0.949:
RCTT
RKEG

one-hybrid fitness for binding parS DNA, 0.771:
RIEG

one-hybrid fitness for binding parS DNA, 0.694:
RKKC

one-hybrid fitness for binding parS DNA, 0.956:
RLTT

one-hybrid fitness for binding parS DNA, 0.205:
RMAP

one-hybrid fitness for binding parS DNA, 0.895:
RSTT

one-hybrid fitness for binding parS DNA, ≤ 0.2:
LILG
TTYT
KWSC
LCWL
RSLK
RPLC
RELC
RDLC
QCAL
RIIL
MQLE
WYDG
RDFC
RPFC
REFC
DKNG
YTIY
SSYC
RIVH
RAAR
SIFS
QSTM
HPTI
NRIA
RPPA
NRNI
YNMN
KQFG
NYTR
EPTE
PWQI
FKHA
RRVF
RRVK
NRKT
RRKE
VTCL
GDYG
HEET
ALQS
RETT
RHTR
RHTQ
RATQ
RPTT
RATK
VVST
HWNY
MEIG
RTTD
RRTF
RLTR
RMTL
VTRD
SSGG
QKKR
CTAV
PDQD
DVDG
RDTT
RFTD
RSTR
DFTT
RKTF
CALF
HDLT
WILE
CTPG
CPIR
QLLW
TAMD
VFPY
RKVQ
RKVP
RKKR
RKKQ
WLFR
ESLF
DFNL
RNFQ
RNAP
RNFM
AKFS
MTSR
VNNR
RRHD
RRHH
RRHK
RRHP
LFLC
DLIT
RDNY
TIRM
VENG
NEVT
GRRY
QQLD
MQRR
PCLL
ARAW
RIVQ
RIKR
RIKQ
MKRV
NFAC
WGLC
MPTN
GFLD
EFEC
RQAR
RQFD
WVPR
RQQD
RQWH
RQQP
RQAP
RQSP
RQAH
RQWP
KHSR
ICNS
TSSN
FLHK
SFKN
PRKR
NSVS
GRDV
RQYP
RQCH
RQLP
RQFH
RQFP
AMKF
SCQY
YPKA
IKCR
AFFR
MTRW
RQGP
RQHP
RQRD
KTML
PITI
GSLR
VPIR
RTEQ
RHEP
RPEG
RREK
RDEG
RHEH
TLIV
SWMS
PFMN
ASAS
TTEV
EKIY
VYPH
PRMG
VNWT
LVHA
SFKQ
RKED
RKEF
RAEP
RIED
RAEH
RIEI
RMEI
RMEL
HTCW
CSFT
DPQT
PMYE
ASIR
RLED
NFEG
DFEG
REEG
HYRI
IEVV
YPPA
NRYK
SSLC
PCWL
TTWY
CCRS
RMFK
LSRQ
RFMR
RIPM
RIIF
SCFV
QTMW
SRTC
RICD
RIGK
RIQP

one-hybrid fitness for binding parS DNA, 0.455:
RIWN

one-hybrid fitness for binding parS DNA, 1.03:
RCFC

one-hybrid fitness for binding parS DNA, 0.925:
RAFC
RLEG

one-hybrid fitness for binding parS DNA, 0.295:
RREY

one-hybrid fitness for binding parS DNA, 0.626:
RIPC

one-hybrid fitness for binding parS DNA, 0.281:
RIVM

one-hybrid fitness for binding parS DNA, 0.478:
RAAY

one-hybrid fitness for binding parS DNA, 0.292:
RSFM

one-hybrid fitness for binding parS DNA, 0.393:
RQYN

one-hybrid fitness for binding parS DNA, 0.232:
RIPY

one-hybrid fitness for binding parS DNA, 0.945:
RMTT

one-hybrid fitness for binding parS DNA, 0.282:
RIWF

one-hybrid fitness for binding parS DNA, 0.439:
RQLN

one-hybrid fitness for binding parS DNA, 0.262:
RFFN

one-hybrid fitness for binding parS DNA, 0.828:
RRIA

one-hybrid fitness for binding parS DNA, 0.627:
RNFC

one-hybrid fitness for binding parS DNA, 0.301:
RNAN

one-hybrid fitness for binding parS DNA, 0.331:
RAFM

one-hybrid fitness for binding parS DNA, 0.319:
RITM

one-hybrid fitness for binding parS DNA, 0.451:
RQRN

one-hybrid fitness for binding parS DNA, 0.416:
RQCN

one-hybrid fitness for binding parS DNA, 0.438:
RQSN

one-hybrid fitness for binding parS DNA, 0.574:
RRPA

one-hybrid fitness for binding parS DNA, 0.425:
RQHN

one-hybrid fitness for binding parS DNA, 0.836:
RFTT

one-hybrid fitness for binding parS DNA, 0.492:
RMFY

one-hybrid fitness for binding parS DNA, 0.805:
RIKC

one-hybrid fitness for binding parS DNA, 0.363:
RQFN
